For orientation: AC50 means the midpoint of the concentration-response curve, whichever way the signal moves.

Several values for one entry are separate records, joined by “and”; a condition that tells them apart may be missing. Equal values may be shown once. The whole screen tested about 16,000 compounds, of which about 4,000 (25%) were called active. Roughly 26% stayed inconclusive and do not appear here. Calls follow the shape of the dose curve; as a rule, active = well fitted curve in the direction sought with a large enough effect; inconclusive = small, poorly fitted or top-dose-only effect, or effect the other way; inactive = no such curve, though single readings can be large or run the other way. These entries were drawn from the full list.
% is scaled to controls: 0 for no effect and ±100 for the full control effect.

The target of this assay is Cytochrome P450 2C9 (Homo sapiens) (UniProt P11712). In words: Cytochrome panel assay with activity outcomes. The settings on record: recombinant CYP, pro-luciferin dealkylation, luminescence, p450-cyp2c9; series mostly up to 57.1 µM.
Sequence of Cytochrome P450 2C9 (Homo sapiens) (P11712 whole entry, looked up): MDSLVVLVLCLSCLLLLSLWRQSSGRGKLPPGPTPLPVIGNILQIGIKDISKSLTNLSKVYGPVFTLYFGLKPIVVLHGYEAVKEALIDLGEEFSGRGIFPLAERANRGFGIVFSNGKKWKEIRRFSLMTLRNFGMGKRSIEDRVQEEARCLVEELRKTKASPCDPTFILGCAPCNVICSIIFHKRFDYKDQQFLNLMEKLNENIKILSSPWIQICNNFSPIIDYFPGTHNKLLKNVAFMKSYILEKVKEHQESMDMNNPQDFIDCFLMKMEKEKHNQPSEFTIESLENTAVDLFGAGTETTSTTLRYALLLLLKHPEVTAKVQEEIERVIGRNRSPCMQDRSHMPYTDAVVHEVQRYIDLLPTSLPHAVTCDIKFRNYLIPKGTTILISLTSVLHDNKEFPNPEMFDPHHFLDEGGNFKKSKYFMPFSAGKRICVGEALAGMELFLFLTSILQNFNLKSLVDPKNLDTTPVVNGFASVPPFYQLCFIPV
`Cc1cc(/C=N/n2cnnc2)c(C)n1-c1ccc(OCc2ccccc2F)cc1`: the half-maximal activity concentration (AC50) was 4.47 µM (active).

`Cc1cccc(CN2CCN([C@@H](c3ccccc3)c3ccc(Cl)cc3)CC2)c1`: the AC50 result was “inactive”.

Turning to `O=C(Nc1cccc(Cl)c1)N1CCN2C(=O)c3ccccc3C12c1ccccc1` (stereo not given), the AC50 was 2.51 µM (active).

As to `Cc1nc2nc(SCC(=O)NCc3ccco3)nn2c(C)c1Cc1c(F)cccc1Cl`, the concentration at half-maximal activity (AC50) was 0.708 µM (active).

For `CN(c1ccc(C(=O)NCC2CCCO2)cc1)S(=O)(=O)c1ccccc1` (stereo not given), the half-maximal activity concentration (AC50) is 25.1 µM (active).

Regarding `COCCN1C(=O)C(=O)/C(=C(/O)c2cccc(OC)c2)C1c1ccco1` (stereo not given), the AC50 result is “inactive”.

Turning to `Cc1ccc(Oc2nc(-c3ccccc3)ncc2S(C)(=O)=O)cc1`, the AC50 is 2.51 µM (active).

Take `Cc1ccc2nc(N/N=C\c3cccc(C)n3)cc(C)c2c1`: the activity, negative = inhibition is 7.2% [at 11.4 µM] (inactive).

Regarding `CO[C@H]1COC(=O)C/C=C\[C@H](C)COC(=O)[C@@H](C)NC(=O)C/C=C\[C@@H]1C`, the activity, negative = inhibition was -24.8% [at 11.4 µM] (inactive).

Regarding `O=C(Nc1ccccc1)N[C@H]1C[C@H](C(=O)O)Nc2cc(Cl)cc(Cl)c21`, the AC50 result was “inactive”.

`COCCNC(=O)c1cn(Cc2c(F)cccc2Cl)nn1`: the AC50 entry was “inactive”.

For the compound `CCN(CC)C(=O)CSc1nnc(C2CCCCC2)o1`, the AC50 result was “inactive”.

Regarding `CCOC(=S)NC(=O)c1sc2ccccc2c1Cl`, the AC50 was 0.0631 µM (active).

With `CCCNC(=O)OC[C@@H]1O[C@H](CCON=C(C)C)C=C[C@@H]1Oc1ccc(OC)cc1`, the activity, negative = inhibition was 2.96% [at 11.4 µM] (inactive).

On to `O=C(NCCN1CCN(C(=O)c2cc3ccccc3oc2=O)CC1)c1cc2ccccc2oc1=O`, for which the AC50 entry was “inactive”.

As for `COc1ccc(S(N)(=O)=O)cc1C(=O)NCCCN1CCN(c2ccc(C)cc2)CC1`, the AC50 result was “inactive”.

With `CS(=O)(=O)N1CCC[C@@]2(CCN(C(=O)Nc3ccccc3)C2)C1`, the AC50 entry is “inactive”.

`COc1cccc(Nc2ncc3nc(-c4ccccc4)c(=O)n(C)c3n2)c1`: the AC50 entry was “inactive”.

With `O=C(OC(C(=O)NC1CCCC1)c1ccncc1)C1=Cc2ccccc2OC1` (stereo not given), the AC50 was 2.82 µM (active).

For the compound `CN(C)Cc1ccccc1-c1cc(NCc2ccccc2)ncn1`, the activity, negative = inhibition is -1.3% [at 2.29 µM] (inactive).

On to `[O-][N+](CCO)(CCO)c1ncnc2nc[nH]c12`, for which the activity, negative = inhibition was 27.7% [at 11.4 µM] (inactive).

For `N#C/C(=N\O)c1nc(-c2ccccc2)cs1`, the AC50 was 22.4 µM (active).

`CN(C)c1ccc(O)c2c1C[C@H]1C[C@H]3[C@@H](N(C)C)C(=O)C(C(N)=O)=C(O)[C@]3(O)C(=O)C1=C2O`: the activity, negative = inhibition is -3.59% [at 25.6 µM] (inactive).

`COc1ccc(-c2cc(C(F)(F)F)nc(N3CCOCC3)n2)cc1OC`: the concentration at half-maximal activity (AC50) was 3.98 µM (active).

Regarding `O=c1c(-c2cccs2)nc2cncnc2n1-c1ccccc1`, the AC50 is 10 µM (active).

`CC(C)CO/N=C1/C[C@@H](O)[C@@H](O)[C@@H]2[C@@H]3C(=O)N(Cc4ccc5c(c4)OCO5)C(=O)[C@H]3CC[C@H]12`: the activity, negative = inhibition was -12.4% [at 11.4 µM] (inactive).

As for `C=CCOc1cccc(/C=N/NC(=O)C(=O)NCc2ccco2)c1`, the AC50 entry is “inactive”.

Take `C=CCNC(=O)c1ccc2nc(-c3ccccc3)c(-c3ccccc3)nc2c1`: the AC50 was 14.1 µM (active).

In the case of `CC(=O)Nc1ccc(-c2cc(-c3ccc(NC(C)=O)cc3)nc(-c3ccccc3)n2)cc1`, the AC50 entry was “inactive”.

Take `Cc1ccc(S(=O)(=O)N[C@H]2COC(=O)C/C=C\[C@@H](C)[C@H](NS(=O)(=O)c3ccc(C)cc3)COC(=O)[C@H](C)NC(=O)C/C=C\[C@H]2C)cc1`: the activity, negative = inhibition was 15.4% [at 11.4 µM] (inactive).

Turning to `c1ccc(-c2nnn(CCN3CCCCC3)n2)cc1`, the activity, negative = inhibition is 3.45% [at 11.4 µM] (inactive).

Regarding `CSc1nc(N)c2ncn([C@H]3O[C@H](COP(=O)(O)OP(=O)(O)O)[C@@H](O)[C@@H]3O)c2n1`, the AC50 entry was “inactive”.

`COc1cccc(-c2nccc(-n3ccnc3)n2)c1`: the activity, negative = inhibition was -24.4% [at 2.29 µM] (inactive).

Consider `COc1cc(O)oc1C=Nc1ccc(Cl)cc1`, for which the AC50 was 22.4 µM (active).

Consider `CO[C@@H]1COC(=O)CC=C[C@@H](C)[C@@H]2C=C[C@@H](O)[C@@H](COC(=O)C/C=C\[C@H]1C)O2`, for which the activity, negative = inhibition was -2.62% [at 11.4 µM] (inactive).

Consider `COc1nc(OCCNC(C)=O)nc(N(C)C)n1`, for which the AC50 result is “inactive”.

Take `Clc1ccc(Cn2c(-c3cccnc3Cl)nc3ccccc32)c(Cl)c1`: the AC50 was 5.62 µM (active).

Turning to `Cc1ccc(C(=O)O/N=C\c2ccc(N3CCCCC3)c([N+](=O)[O-])c2)cc1`, the AC50 is 2.24 µM (active).

On to `COc1ccc(S(=O)(=O)N(CCc2ccccc2)CC(=O)N2CCOCC2)cc1`, for which the AC50 entry is “inactive”.

Regarding `C/C(Cn1nc([N+](=O)[O-])cc1C)=N\NC(=O)c1ccc(O)cc1O`, the AC50 entry is “inactive”.

For `COCCCN=CC1=C(O)CC(C)(C)CC1=O`, the AC50 result was “inactive”.

`O=c1[nH]cc(CS(=O)(=O)Cc2c[nH]c(=O)[nH]c2=O)c(=O)[nH]1`: the activity, negative = inhibition was -2.59% [at 11.4 µM] (inactive).

For the compound `COCC(=O)N1CCC2(CC1)CCN(c1ccccn1)CC2`, the AC50 entry was “inactive”.

As for `Cn1c(=O)cc(SCC(=O)NCCCN2CCOCC2)c2ccc(Cl)cc21`, the AC50 result was “inactive”.

For the compound `CCOc1cc2[nH]c(=S)n(CCC(=O)N3CCc4ccccc4C3)c(=O)c2cc1OCC`, the AC50 is 17.8 µM (active).

As to `CCN1C(=O)[C@H]2[C@@H]3[C@H](O)C=CC(=O)[C@H]3CC[C@H]2C1=O`, the activity, negative = inhibition was 17.9% [at 11.4 µM] (inactive).

Consider `CC(C)c1nnc(NC(=O)c2sc3ccccc3c2Cl)s1`, for which the AC50 is 12.6 µM (active).

For `Cc1cc2c(nc1C)CCCN2C[C@@H](O)CN1CCN(C)CC1`, the activity, negative = inhibition was 29.4% [at 11.4 µM] (inactive).

Turning to `Cc1ccc(N(CCC#N)C(=O)CSc2ccc3c(c2)OCCO3)cc1`, the AC50 is 5.01 µM (active).

For the compound `CN(N=O)c1ccc(/C=C\c2ccnc3ccccc23)cc1`, the activity, negative = inhibition was -6.97% [at 11.4 µM] (inactive).

In the case of `Cc1ccccc1-c1cc(C(=O)n2cccn2)c2cc(Cl)ccc2n1`, the AC50 was 5.01 µM (active).

`Cc1cccc(C(=O)NCN2CCN(c3ccccc3C#N)CC2)c1`: the AC50 entry is “inactive”.

Take `O=C(O)CC(c1cccc2ccccc12)n1cccc1` (stereo not given): the concentration at half-maximal activity (AC50) is 8.91 µM (active).

As for `CCN1CCC[C@H]1CNC(=O)c1c(OC)ccc(Br)c1OC`, the AC50 result is “inactive”.

Take `CN1CCCC1CCNC1C2CC3CC(C2)CC1C3` (stereo not given): the AC50 result was “inactive”.

Take `Cc1ccccc1-c1cc(NCCN2CCOCC2)ncn1`: the activity, negative = inhibition was 18.6% [at 2.29 µM] (inactive).

Regarding `COc1ccc(-c2cnnn2-c2ccc(NC(=O)c3ccco3)cc2)cc1OC`, the AC50 is 2.24 µM (active).

In the case of `COc1ccccc1CNCc1cccs1`, the AC50 entry is “inactive”.

On to `CCC(c1nnnn1CCOC)N1CCN(C(=O)c2ccco2)CC1` (stereo not given), for which the AC50 result was “inactive”.

`N=C(N)[C@H](N=Nc1ccccc1)C(N)=O`: the activity, negative = inhibition was -7.82% [at 11.4 µM] (inactive).

Take `COc1ccc(CN(CCC#N)C(=S)NC(=O)c2ccccc2)cc1`: the half-maximal activity concentration (AC50) is 0.631 µM (active).

Consider `O=C(COc1ccc(Cl)cc1)NCCC1=CCCCC1`, for which the AC50 was 3.98 µM (active).

With `COc1ccc(NC(=O)N2CC3(CCN(C(=O)c4c(C)noc4C)CC3)C2)cc1`, the AC50 entry is “inactive”.

With `Cc1cc2c(c(=O)o1)[C@H](O)[C@H]1O[C@@H]1C2=O`, the activity, negative = inhibition was 10.8% [at 11.4 µM] (inactive).

For the compound `CCN1CCN(c2nc3c(c(=O)[nH]c(=O)n3C)n2CCCSc2ncccn2)CC1`, the AC50 entry is “inactive”.

For `O=c1cc(N2CCOCC2)oc2c(-c3ccccc3)cccc12`, the AC50 result is “inactive”.

Regarding `COc1ccc(Oc2ncc3nc(CCc4ccccc4)c(=O)n(C4CC4)c3n2)cc1`, the AC50 was 12.6 µM (active).

`CCOC(=O)CC(=O)CSc1nnc2c(n1)[nH]c1ccccc12`: the AC50 is 8.91 µM (active).

Turning to `CC(=O)OCC(=O)[C@@]1(OC(C)=O)[C@H](C)C[C@H]2[C@@H]3C[C@H](F)C4=CC(=O)C=C[C@@]4(C)[C@]3(F)[C@H](O)C[C@@]21C`, the AC50 result was “inactive”.

On to `CN1CCc2cc(Cl)c(O)cc2[C@H](c2ccccc2)C1`, for which the AC50 result is “inactive”.

Consider `CN(C)c1ncc2nc(-c3cc(F)cc(F)c3)c(=O)n(CCc3ccccc3)c2n1`, for which the AC50 entry is “inactive”.

Take `COc1ccccc1CNc1ncnc2ccc(-c3ccoc3)cc12`: the activity, negative = inhibition was -19.5% [at 2.29 µM] (inactive).

As to `O=C(COc1ccc(-c2ccccc2)cc1)N/N=C/c1ccccc1Br`, the concentration at half-maximal activity (AC50) is 4.47 µM (active).

Turning to `CC(=O)NCCNc1ncnc2ccc(-c3ccoc3)cc12`, the activity, negative = inhibition was 6.33% [at 2.29 µM] (inactive).

As to `Nc1ccc(S(=O)(=O)Nc2ccccn2)cc1`, the activity, negative = inhibition is 11.1% [at 25.6 µM] (inactive).

`CCN1CCC[C@H]1CNC(=O)c1cc(S(N)(=O)=O)ccc1OC`: the AC50 entry is “inactive”.

For the compound `Cc1ccc(OCCOCCn2ccnc2)c(Br)c1`, the AC50 was 0.501 µM (active).

In the case of `CC(C)CN(C)c1nc(N)c(C(=O)N=C(N)N)nc1Cl`, the AC50 entry is “inactive”.

Take `O=S(=O)(/N=C(/Nc1ccc(F)cc1F)c1ccc(Cl)cc1)c1ccccc1`: the AC50 result is “inactive”.

For the compound `CC(C)=NO[C@@H](C)c1cn([C@H](CO)Cc2ccccc2)nn1`, the activity, negative = inhibition is 16.5% [at 11.4 µM] (inactive) and 5.66% [at 11.4 µM] (inactive).

With `O=C(O)/C=C\C=C/c1ccc2c(c1)OCO2`, the activity, negative = inhibition is -5.25% [at 11.4 µM] (inactive).

For `Nc1c2c(nc3ccccc13)CCCC2`, the AC50 result was “inactive”.

As for `Cc1c(CC(C)(C)C(=O)O)n(Cc2ccc(Cl)cc2)c2ccc(F)cc12`, the AC50 entry is “inactive”.

With `O=C(c1ccncc1)N1CCC2(CCCN(Cc3ccccc3)C2)CC1`, the AC50 result was “inactive”.

Take `O=C(c1ccc(C(F)(F)F)cc1)c1c[nH]c(C(=O)NCCCn2ccnc2)c1`: the concentration at half-maximal activity (AC50) is 1.12 µM (active).

Take `COC(=O)[C@@]1(Cc2ccc(F)cc2)[C@H]2c3cc(C(=O)N(C)C)n(Cc4ccc(Cl)c(C(F)(F)F)c4)c3C[C@H]2CN1C(=O)c1ccccc1`: the AC50 was 3.98 µM (active).

Turning to `O=C(O)CCCc1ccc2ccccc2c1`, the activity, negative = inhibition was -4.57% [at 11.4 µM] (inactive).

Take `O=C1CC(c2cccc(F)c2)SC(N(c2ccccc2)c2ccccc2)=N1` (stereo not given): the AC50 was 10 µM (active).

For `CCOC(=O)N1N=C(c2ccccc2)CC1(O)C(F)(F)F` (stereo not given), the AC50 is 10 µM (active).

For the compound `O=C(O)CC[C@@H](NC(=O)c1ccccc1C(=O)O)C(=O)O`, the AC50 entry is “inactive”.

The record behind these values is PubChem BioAssay AID1851 (National Center for Advancing Translational Sciences (NCATS), 2009).
